# HPGD inh – blocks human HPGD enzyme activity; P15428; purified HPGD, NADH fluorescence kinetic, PGE2 substrate; Potency, µM, for inactives: top-dose activity change, negative = inhibition, hits mostly inhibitors; 150,000 tested, 4.3% active; AID 894; also: potency is read from the fitted curve at half-maximal effect
# Target sequence (P15428 whole entry, looked up): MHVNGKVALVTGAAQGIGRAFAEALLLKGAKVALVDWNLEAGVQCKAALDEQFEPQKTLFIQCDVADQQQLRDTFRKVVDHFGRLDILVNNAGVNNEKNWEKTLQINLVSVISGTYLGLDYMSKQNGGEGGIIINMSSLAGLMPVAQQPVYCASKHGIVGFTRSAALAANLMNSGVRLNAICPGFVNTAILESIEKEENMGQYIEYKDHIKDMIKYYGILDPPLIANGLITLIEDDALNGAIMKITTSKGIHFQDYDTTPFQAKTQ
#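 NADH formation kinetics: reaction with 30 uM PGE2 and 1 mM NAD+ (final), 20 nM enzyme, Tris-HCl pH 8 with Tween 20, after 15 min compound preincubation at room temperature. Fluorescence change, last versus first of five reads.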
# IMPase Li inh – membrane-permeable IMPase blocker, potentiated with lithium; CHO-M1 cells, IP1 TR-FRET (IP-One), carbachol + lithium; Potency, µM (series often up to 59.4 µM), for inactives: at the highest dose activity, negative = IMPase inhibition, actives largely listed as inhibitors; 210,000 tested, 0.35% active; active = well fitted curve in the direction sought with a large enough effect; inconclusive = small, poorly fitted or top-dose-only effect, or another doubt; inactive = no such curve, though single readings can be large; an effect the other way counts as inactive or inconclusive;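 also: IP1 builds up when IMPase is blocked and the TR-FRET signal falls; potency is read from the fitted curve at half-maximal effect; plate controls were basal vehicle for no effect and high inhibitor control for full effect; nearly all actives have a fitted effect of over 50% in size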
#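 CHO cells stably expressing M1 receptor (2000/well, cultured 16–30 h) treated 30 min at 37C with compound plus low lithium. Cytosolic IP1 by TR-FRET (665/620 ratio and 620 channel) after 10 min lysis; AC50 by Hill fit.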
# IMPase cell inh – cell-permeable inhibitors of inositol monophosphatase (IMPase); CHO-M1 cells, IP1 accumulation, HTRF TR-FRET ratio; P97697; inhibition (IP1 accumulation), % at 46.1 µM; 120,000 tested, under 10 active; active = well fitted curve in the direction sought with a large enough effect in the signal ratio, not every such curve was filed as active; inconclusive = small, poorly fitted or top-dose-only effect, or a change in a side signal; inactive = no such curve, though single readings can be large or run the other way; the % refers to the signal ratio;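 also: cells stimulated with carbachol in lithium chloride buffer; plate controls were DMSO basal wells for no effect and reference inhibitor wells for full effect; higher means more IMPase inhibition seen as more IP1 and lower FRET ratio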
#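 Carbachol-driven Gq signalling in CHO-M1 cells (2000/well) generates IP1. Compounds that block IMPase raise IP1 and so reduce the FRET signal from Eu-anti-IP1 and d2-IP1 after a 10 min room-temperature lysis.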
# ALDH1A1 block – inhibitors of human aldehyde dehydrogenase 1A1; P00352; Purified ALDH1A1, NADH fluorescence, propionaldehyde substrate; Potency, µM (series often up to 75.3 µM), for inactives: at the highest dose activity, negative = inhibition, hits mostly inhibitors; 220,000 tested, 7.3% active;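 also: potency is read from the fitted curve at half-maximal effect; plate controls were no enzyme wells and a reference inhibitor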
# Target sequence (P00352 whole entry, looked up): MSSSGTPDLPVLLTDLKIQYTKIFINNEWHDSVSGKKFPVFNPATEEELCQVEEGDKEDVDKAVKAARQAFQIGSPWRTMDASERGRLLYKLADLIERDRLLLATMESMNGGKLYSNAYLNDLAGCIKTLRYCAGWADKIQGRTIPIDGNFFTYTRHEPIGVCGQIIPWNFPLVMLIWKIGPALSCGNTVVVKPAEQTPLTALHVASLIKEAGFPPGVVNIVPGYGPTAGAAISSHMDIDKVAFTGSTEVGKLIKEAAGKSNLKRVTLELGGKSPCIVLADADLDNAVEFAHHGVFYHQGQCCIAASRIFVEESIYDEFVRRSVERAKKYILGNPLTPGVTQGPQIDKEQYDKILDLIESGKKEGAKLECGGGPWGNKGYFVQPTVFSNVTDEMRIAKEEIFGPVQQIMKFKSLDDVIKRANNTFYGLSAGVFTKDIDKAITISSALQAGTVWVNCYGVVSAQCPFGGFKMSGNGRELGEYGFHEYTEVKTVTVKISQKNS
# PNC inhibitor – perinucleolar compartment assembly inhibition; PC3M PTB-GFP, PNC prevalence imaging, 16 h; active compounds read low; activity change (PNC), negative = inhibition, % at 10 µM; 140,000 tested, 3.1% active;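 active = readout at or below -70, meaning at least 70% loss of cells showing the perinucleolar compartment, a nuclear body marking cancer cells; inconclusive = readout between -30 and a set limit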;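 also: plate controls were DMSO wells for no effect and camptothecin positive control wells for full effect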
#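 Read-out is percentage of cells bearing a perinucleolar compartment, from automated 20x imaging of fixed, Hoechst-stained PC3M PTB-GFP cells. Cells were seeded 4 h, then exposed 16 h to compound (23 nl of library stock) in duplicate plates.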
# ALOX12 inhib – blocks human 12-lipoxygenase activity; P18054; Potency, µM (doses to about 57.1 µM), for the others: at the highest dose activity change, negative = inhibition, actives largely listed as inhibitors; 150,000 tested, 0.12% active; purified 12-hLO, xylenol orange hydroperoxide absorbance; active = well fitted curve in the direction sought with a large enough effect; inconclusive = small, poorly fitted or top-dose-only effect, or another doubt; inactive = no such curve, though single readings can be large; an effect the other way counts as inactive or inconclusive; also: potency is read from the fitted curve at half-maximal effect; nearly all actives have a fitted effect of over 55% in size
#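 Hydroperoxide output read as Fe(III)-xylenol orange absorbance, 573-to-405 nm ratio, after 30 min reaction with 40 uM arachidonic acid. Enzyme: 150 nM purified human 12hLO, 15 min compound preincubation; 25 mM Hepes pH 7.0, room temperature.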
# Numbers without * were called inactive; ? = inconclusive; . = not tested or not shown; ! = not active in a repeat; [ ] = dose if it differs, or a comment. In the library only some 11% were active in any assay of this set; here they are far more common. Unless noted, calls follow the shape of the dose curve; as a rule, active = well fitted inhibition curve with a large enough effect (not every such curve was filed as active); inconclusive = small, poorly fitted or top-dose-only effect, or another doubt; inactive = no such curve, though single readings can be large or run the other way. Unless noted, % is scaled to controls: 0 for no effect and ±100 for the full control effect.
SMILES,HPGD inh,IMPase Li inh,IMPase cell inh,ALDH1A1 block,PNC inhibitor,ALOX12 inhib
O[C@@](CCN1CCCCC1)(c1ccccc1)[C@@H]1C[C@H]2C=C[C@@H]1C2,-2%,13%,22[20.6 µM],7%[20.9 µM],.,-1%[25.6 µM]
NS(=O)(=O)c1ccc(NC(=S)NC(=O)c2ccco2)cc1,-21%,-5%,.,?,66,0%
COc1cccc2cc(C(=O)N3CCc4ccccc4C3)c(=O)oc12,7.9µM*,-3%[38.3 µM],6,0%,?,1%
Oc1ccc(O)c(-c2cnns2)c1,1.4µM*,2%,.,?,-20,-7%
O=c1cc(-c2ccccc2Cl)oc2c(NS(=O)(=O)c3cc(Cl)cc(Cl)c3O)ccc(O)c12,4.5µM*,12%,.,10µM*,38,0.28µM*
O=C(NCCOc1nc(N2CCCCC2)nc(N2CCOCC2)n1)Nc1ccccc1,-8%,30%[38.3 µM],6,8.9µM*,-107*,-1%
CCc1ccccc1NC(=O)CN1C(=O)C2CCCN2c2ncc(Cl)cc21 (configuration not stated),-10%,14%[38.3 µM],8,18µM*,?,-5%
O=C(/C(=C/O)N=Nc1cccc(C(F)(F)F)c1)c1ccccc1,.,24%,.,7.5µM*,.,.
COc1cc(-c2cc(=O)c3c(O)c(OC)c(OC)c(OC)c3o2)cc(OC)c1OC,-12%,13%,.,11µM*,.,-1%
CS(=O)(=O)N1CCC2(CCCN(c3ncccn3)C2)CC1,-19%,12%,.,0%,.,-4%
O=C(O)c1ccccc1-n1ncc2c1/C(=C/c1ccc(Cl)cc1)CC2,.,.,.,22µM*,.,.
O=C(NCCc1ccccc1)C1c2ccccc2C(=O)N1Cc1cccs1 (configuration not stated),.,2%,.,13µM*,.,.
O=C(NC1CC1)c1cccc(Nc2ccc(-c3ccc4c(c3)OCCO4)nn2)c1,28µM*,21%[38.3 µM],3,?,6,-6%
CN1C(=O)N(C)C2(c3ccccc3)Nn3c(s/c(=C/c4ccccc4F)c3=O)=NC12c1ccccc1 (configuration not stated),-12%,20%[38.3 µM],4,13%,-15,7%
COc1ccccc1N1CCN(/N=C/c2cc([N+](=O)[O-])ccc2Cl)CC1,.,34%,.,22µM*,.,.
O=C(CSCc1ccc([N+](=O)[O-])cc1)NC1CCCCCC1,.,15%,.,25µM*,.,.
CCOC(=O)C1=C[C@@]2(CC)CCCN3CCc4c(n1c1ccccc41)C32 (some centres not stated),-5%,9%,.,8%,.,1%
Cc1ccc(CN2CCN(Cc3ccc(O)cc3)CC2CCO)o1 (configuration not stated),.,12%,.,?,.,.
COc1ccc(-c2cc(C(=O)Nc3cc(S(=O)(=O)N4CCOCC4)ccc3N3CCOCC3)c3ccccc3n2)cc1,.,0%,.,?,.,.
CC(C)(C)c1ccc(-n2nc(C(N)=O)c(O)cc2=O)cc1,.,-1%,.,-4%,.,.
CCN(CC)CCn1c(=N)n(CCOc2ccccc2Cl)c2ccccc21,.,.,-9,.,.,.
CCOC(=O)N1CCN(C(=O)CS(=O)Cc2nc(-c3cccc(C)c3)oc2C)CC1 (configuration not stated),-4%,5%[38.3 µM],-8,?,-28,2%
O=C1C=CC(=O)N1N(c1ccccc1)c1ccccc1,1.4µM*,9%,.,3.5µM*,7,?
COCCNC(=O)CN1CCCCCC1,.,-3%,.,?,.,.
COc1ccc(-c2noc(CCC(=O)Nc3cccnc3)n2)cc1OC,-26%,0%[38.3 µM],-1,?,-100*,-3%
SMILES,HPGD inh,IMPase Li inh,IMPase cell inh,ALDH1A1 block,PNC inhibitor,ALOX12 inhib
O=C(Cn1cc(SCc2cccc(Cl)c2)c2ccccc21)N1CCOCC1,-28%,4%,12,7.5µM*,-14,-3%
COCCCn1c(=O)/c(=C\c2ccccc2OC(F)F)s/c1=C(/C#N)C(=O)N1CCOCC1,.,13%,.,6.3µM*,.,.
Cc1ccccc1NC(=O)c1sc2nc3c(c(-c4ccco4)c2c1N)CCC3,-17%,7%[38.3 µM],0,2%,19,-4%
CC(C)(C)c1ccc(CNc2cc(N3CCOCC3)ccc2[N+](=O)[O-])cc1,.,.,1,1.6µM*,22,-14%
COCCn1c(=S)[nH]c2cc(OC)c(OC)cc2c1=O,-9%,-1%[38.3 µM],-10,32µM*,?,1%
COc1ccc(-c2noc(CCC(=O)NCc3cccnc3)n2)cc1,.,.,7,14%,22,3%
O=C(/C=C/c1cccs1)c1cc(Cl)ccc1O,.,4%,.,-7%,.,.
COC(=O)C(C(=O)OC)c1ccc(NC(=O)c2cccc(Cl)c2)cc1,.,2%,.,3%,.,.
CCOC(=O)COn1c(=O)c(-c2ccco2)[n+]([O-])c2ccccc21,.,.,12,-2%,4,-22%
CC(Sc1nnnn1C)C(=O)Nc1ccccc1-c1ccccc1 (configuration not stated),3%,-11%[38.3 µM],1,0%,?,-2%
Cc1ccc(-c2cc(-c3ccccc3Cl)c(C#N)c(N)n2)o1,?,15%[38.3 µM],5,?,?,?
COc1cccc(Nc2ncc3nc(-c4ccc(F)cc4)c(=O)n(C[C@H]4CCCO4)c3n2)c1,-10%,-4%,.,-12%,.,3%
COC(=O)C1(C(C)=O)CC2=CC[C@@H]3C(=O)N(c4ccccc4)C(=O)[C@@H]3[C@@H]2Cc2ccccc2[C@@H]1C[N+](=O)[O-] (some centres not stated),-9%,-28%,.,-9%,.,.
Cc1ccc2nc(Cl)c3nnnn3c2c1,.,2%,.,28µM*,.,.
COC(=O)c1cc(C(=O)OCC(=O)NCc2ccc3c(c2)OCO3)cc([N+](=O)[O-])c1,5%,0%,.,-5%,55,-2%
COc1ccc(Cl)cc1N1C(=O)C2CCCN2C1c1ccc(F)cc1 (configuration not stated),-8%,2%[38.3 µM],6,1%,-8,-1%
COc1ccccc1-c1ccc(Nc2ccc(C(=O)N3CCOCC3)cc2)nn1,7.9µM*,5%,0,?,164,0%
CC(C)(C)NCC(O)COc1cccc2c1C[C@H](O)[C@H](O)C2 (some centres not stated),-3%,-1%,.,-2%,-115*,1%
O=C(CCN1C(=O)c2ccccc2C1=O)Nc1ccc2c(c1)OCCO2,-14%,17%[38.3 µM],6,?,-89*,2%
CCOc1cccc2oc(-c3ccccc3Cl)cc(=O)c12,45µM*,21%,.,-10%,.,-13%[0.00818 µM]
CCN(c1ccccc1)c1nc(=O)c2cccnc2s1,.,6%,.,20µM*,.,.
